Each structure is given as a SMILES string. Results filed as inconclusive are left out. The source made the active and inactive calls. The calls were made as follows: active = hit-call score of the fitted dose curve at least 0.9, where 1 is the maximum; inconclusive = response in the unintended direction; inactive = score below 0.9.

This is an account of results in PubChem BioAssay AID2283220 (EPA ToxCast).

Chain of human Serum/Glucocorticoid Regulated Kinase 1 (SGK1), SGK1 (gene 6446) (O00141 whole entry, looked up): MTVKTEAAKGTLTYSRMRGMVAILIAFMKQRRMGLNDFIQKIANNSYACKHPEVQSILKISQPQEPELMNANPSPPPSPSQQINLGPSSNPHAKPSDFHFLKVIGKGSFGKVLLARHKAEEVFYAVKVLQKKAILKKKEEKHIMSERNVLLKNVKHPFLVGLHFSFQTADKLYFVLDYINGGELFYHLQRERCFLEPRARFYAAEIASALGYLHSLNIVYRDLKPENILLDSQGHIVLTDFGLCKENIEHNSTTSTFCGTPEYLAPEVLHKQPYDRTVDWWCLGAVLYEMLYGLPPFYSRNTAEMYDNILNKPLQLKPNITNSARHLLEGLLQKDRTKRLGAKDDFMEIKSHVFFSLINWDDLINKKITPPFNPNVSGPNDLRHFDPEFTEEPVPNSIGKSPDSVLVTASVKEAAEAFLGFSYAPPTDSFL

The experiment addresses human Serum/Glucocorticoid Regulated Kinase 1 (SGK1), SGK1 (gene 6446) (UniProt O00141). Briefly: NVS_ENZ_hSGK1: NovaScreen (NVS) Enzymatic Assay for human Serum/Glucocorticoid Regulated Kinase 1 (SGK1). The protocol:
NVS_ENZ_hSGK1 is a biochemical, single-readout assay that uses extracted gene-proteins in a cell-free assay. Measurements were taken 1 hour after chemical dosing in a 96-well plate.NVS_ENZ_hSGK1 is one of one assay component(s) measured or calculated from the NVS_ENZ_hSGK1 assay. It is designed to make measurements of enzyme activity, a form of enzyme reporter, as detected with fluorescence intensity signals by Fluorescence and electrophoretic mobility shift technology.Data from the assay component NVS_ENZ_hSGK1 was analyzed into 1 assay endpoint. This assay endpoint, NVS_ENZ_hSGK1, was analyzed in the positive analysis fitting direction relative to DMSO as the negative control and baseline of activity. Using a type of enzyme reporter, loss-of-signal activity can be used to understand changes in the enzymatic activity as they relate to the gene SGK1. Furthermore, this assay endpoint can be referred to as a primary readout, because this assay has produced […] where this one serves a enzymatic activity function. To generalize the intended target to other relatable targets, this assay endpoint is annotated to the kinase intended target family, where the subfamily is serine/threonine kinase.
Binding assays used specific radioligands (tritiated, iodinated) with non-radioactive competitive displacement ligands in agonist or antagonist protocols (as indicated) and various reference compounds and inhibitors to titrate specific binding to receptors and transporters. Most enzyme assays (CYPs, kinases, phosphatases, proteases, HDACs) used recombinant protein and specific substrates (fluorescence mostly, some colorimetric and radioactive) and inhibitors, followed by a biochemical separation of substrate and product. All assays for the biochemical HTS were initially run in duplicate at a single concentration (10 uM for CYP450 assays and 25 uM for all others). Assay-chemical combinations meeting a pre-defined threshold (e.g., 30% inhibition and other criteria defined below) were then run in singleton concentration-response format with maximum concentration of 20 uM for CYPs and 50 uM for all others. Each assay was run with positive and negative controls, and concurrent controls on every plate. The follow-up (secondary) screen tested active chemical-pairs in concentration series, as well as a few additional assays not tested in the primary screen, some selected negative inactives, and several cases re-run in the concentration series for confirmatory purposes.
As to `N#Cc1c(Cl)c(Cl)c(Cl)c(C#N)c1Cl`, the concentration at half-maximal activity (AC50) is 19.8 µM (active).

In the case of `S=C1NCCN1`, the result was inactive. The same measure, in the same setting: the entry for `CCCC(=NOCC)C1=C(O)CC(CC(C)SCC)CC1=O` (centres undefined) is “inactive”; for `CNC(=S)S` it is “inactive”; for `OC(c1ccc(Cl)cc1)(c1ccc(Cl)cc1)C(Cl)(Cl)Cl` it is “inactive”. Same read-out and setting: the entry for `Nc1c(Cl)cc([N+](=O)[O-])cc1Cl` is “inactive”; for `O=C(O)C(F)(F)C(F)(F)C(F)(F)C(F)(F)C(F)(F)C(F)(F)C(F)(F)F` it is “inactive”; for `COP(=S)(OC)Oc1ccc([N+](=O)[O-])cc1` it is “inactive”.

Consider `CC(C)OC(=O)Nc1cccc(Cl)c1`, for which the compound was classed as inactive. With `O=S(=O)(O)C(F)(F)C(F)(F)C(F)(F)C(F)(F)C(F)(F)C(F)(F)C(F)(F)C(F)(F)F`, the AC50 was 26.2 µM (active).

In the case of `CCNc1nc(Cl)nc(NCC)n1`, the compound was classed as inactive. On the same count and under the same terms, the same measure for `COC(=O)c1ccccc1S(=O)(=O)NC(=O)N(C)c1nc(C)nc(OC)n1`: “inactive”; for `CC(Oc1cccc(Cl)c1)C(=O)O` (centres undefined): “inactive”. On the same count and under the same terms, the entry for `O=C(O)COc1ccc(Cl)cc1Cl` is “inactive”.
